Compound activity as filed in PubChem.
Compounds with a hit are over-represented: about 3.4% of the library has one in this group of screens.
PG9 binder: binds the HIV-1 gp120 antibody PG9; TR-FRET gp120-PG9 antibody binding; inhibition, % at 6.7 µM; 0.43% of 360,000 active; AID 624416; in the data active = inhibition above about 8.5%
GAA850 FXN act: increases GAA850 frataxin promoter reporter activity | HEK293 lucGAA850 FXN promoter luciferase reporter, 24 h; percent of 10 µM SAHA response | activation, % at 6 µM | 0.56% of 360,000 active;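 active = activation above the average of all compounds screened plus 3 SD, cutoff fixed separately per campaign, cut at about 7.5% in these data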
SMARCA2 act: activators of SMARCA2 function; MG213 cells, MMTV-luciferase reporter, dexamethasone, overnight; activation, % at 9.1 µM; 1% of 370,000 active; AID 652017; in the data active = activation above about 7.8%
HSF1 inh: HSF1 inhibition; activity change, negative = inhibition, % at 7.5 µM (by protocol); 0.77% of 300,000 active; AID 2098; NIH3T3-HGL HSE-luciferase, MG132-induced, luminescence 8 h; stronger effect = lower value;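 active = more than half of replicate wells show activity change below -50%, luminescence cut by over half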;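 also: luciferase reports HSF-1 transcriptional activity via heat shock element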
AI-2 QS mod: modulates the Vibrio harveyi AI-2 quorum sensing system; activity change, % at 7.5 µM; 0.4% of 300,000 active; Vibrio harveyi JMH597 AI-2 luminescence/OD600 ratio, 9 h; stronger effect = lower value; strain lacks LuxN and CqsS sensors; 0 = neutral-control median; AID 2094; in the data active = activity change below about -75%, passing the limit was not always enough;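 also: luminescence divided by OD600 gain over 9 h not by final OD600 alone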
HSP90 inh: HSP90 refolding inhibition in rabbit reticulocyte lysate | luciferase refolding luminescence, 3 h | inhibition, % at 5.6 µM | 0.91% of 290,000 active;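 active = inhibition above the screen-wide mean plus 3 SD, computed separately per campaign, cut at about 16% in these data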;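 also: inhibitors lower the luminescence because luciferase stays unfolded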
SMARCA2 conf: SMARCA2 activation, confirmation screen; shares compounds with SMARCA2 act; MG213 cells, MMTV-luciferase with dexamethasone, luminescence, overnight; MG213 cells expressing E1A, Rb sequestered; DMSO wells 0%, reference activator 100%; activation, % at 9.1 µM; 30% of 3,500 active; AID 652260;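 active = activation above its plate's cutoff, the mean activation of tested wells plus 3 SD, cut at about 7.9% in these data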
VP16 Luc act: GAL4-VP16 reporter activation counter-screen; shares compounds with SMARCA2 act; HEK293 GAL4-VP16 pG5luc reporter, luciferase luminescence; scaled: DMSO wells 0%, SAHA wells 100%; activation, % at 9.1 µM; 41% of 3,500 active;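 active = activation above the solvent-only control well mean plus 3 SD, averaged across control plates, cut at about 5.2% in these data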
A number is an active result; 0 = inactive; - = not tested or not shown; ! = a repeat was not active.

SMILES | PG9 binder | GAA850 FXN act | SMARCA2 act | HSF1 inh | AI-2 QS mod | HSP90 inh | SMARCA2 conf | VP16 Luc act
COc1ccc(-c2cc(-c3nnc(SCC(=O)Nc4cccc(Cl)c4C)n3N)[nH]n2)cc1 | - | - | 0 | - | - | - | - | -
COc1ccc(C)cc1S(=O)(=O)N1CCC(C(=O)NCCc2ccccc2)CC1 | 0 | 0 | 0 | 0 | 0 | 0 | - | -
CC(C)[C@@H](C)/C=C/[C@@H](C)[C@H]1CC[C@@H]2[C@]1(C)CCC1[C@]23C=C[C@]2(C[C@@H](O)CC[C@]12C)N(c1ncc(C(F)(F)F)cc1Cl)O3 (some centres not stated) | 0 | - | 0 | - | - | - | - | -
O=C(c1ccco1)N1CCN(c2ccc(F)cc2)CC1 | 0 | 0 | 18 | 0 | 0 | 0 | 0 | 5.8
CN1c2ccsc2/C(=N/Nc2ccc(F)cc2)CS1(=O)=O | 0 | 0 | 9.4 | 0 | 0 | 0 | 8.1 | 6.5
Cc1c(C(N)=O)sc2nc(-c3ccccc3)cn12 | 0 | 0 | 9.9 | 0 | 0 | 0 | 0 | 13
CCC(C)(C)C1CCC(=NNC(=S)Nc2ccccc2)CC1 (configuration not stated) | 0 | 0 | 8.9 | 0 | 0 | 0 | 0 | 0
COc1cc(OC)c(OC)cc1CNCCNC(=O)c1ccco1 | 0 | 0 | 9.2 | 0 | 0 | 0 | 0 | 0
O=C(Oc1ccc(/C=N/NC(=O)c2ccccc2O)cc1)c1ccccc1 | 0 | 0 | 0 | 0 | 0 | 0 | - | -
CC(C)[C@H](NC(=O)c1ccco1)C(=O)N1CCC[C@H]1C(=O)NCc1ccccc1 | 0 | - | 0 | - | - | - | - | -
CS(=O)(=O)N1CCC(C(=O)NCC2COc3ccccc3O2)CC1 (configuration not stated) | - | - | 0 | - | - | - | - | -
COc1ccc(C(=O)Nc2ccc(NC(=O)c3cccc(OC)c3)cn2)cc1 | 0 | 0 | 0 | 0 | 0 | 0 | - | -
Fc1cccc(Cn2ccc3ccc(-c4ccc5ccn(Cc6ccccc6)c5c4)cc32)c1 | - | - | 0 | - | - | - | - | -
O=C(Nc1ccccc1)C1COc2ccccc2O1 (configuration not stated) | 0 | 0 | 0 | 0 | 0 | 0 | - | -
O=[N+]([O-])c1cccc(/C([O-])=C(/C(=S)Nc2ccccc2)[n+]2ccccc2)c1 | 0 | 0 | 8.5 | 0 | 0 | 0 | 0 | 6.3
O=C(Cn1cc(SCc2cccc(Cl)c2)c2ccccc21)N1CCOCC1 | 0 | 0 | 18 | 0 | 0 | 0 | 0 | 5.4
COc1ccc2[nH]c(C)c(CCN3C(=O)C4CC=CCC4C3=O)c2c1 (configuration not stated) | 0 | 0 | 9.1 | 0 | 0 | 0 | 0 | 0
COCc1[nH]nc2c1C(c1ccccc1)NC2=O (configuration not stated) | 0 | - | 0 | - | - | - | - | -
O=c1c2cc(F)ccc2sn1-c1ccccc1Cl | 0 | 0 | 9.0 | - | - | - | 0 | 0
COC(=O)c1ccc(NC(=O)c2cccc(C)c2)cc1 | 0 | 0 | 0 | 0 | 0 | 0 | - | -
O=C(NC1CCCCN(Cc2cccc(C(F)(F)F)c2)C1=O)c1ccc(F)cc1 (configuration not stated) | - | - | 0 | - | - | - | - | -
CC[C@H](C)C(=O)O[C@H]1C[C@@H](C)C=C2C=C[C@H](C)[C@H](CC[C@@H]3C[C@@H](O)CC(=O)O3)[C@H]21 | 0 | 0 | 8.2! | 0 | 0 | 0 | 0 | 0
COC(=O)c1ccc(-c2ccc(/C=N/N3C(=O)C4C5C=CC(C6CC56)C4C3=O)o2)cc1 (configuration not stated) | 0 | 0 | 9.0 | 0 | 0 | 0 | 0 | 5.9
C#CCN1CC(COc2ccccc2)OCCS1(=O)=O (configuration not stated) | 0 | - | 0 | - | - | - | - | -
CCCCc1c(-c2ccccc2OC)ncn1Cc1cc(F)ccc1F | 0 | - | 0 | - | - | - | - | -
SMILES | PG9 binder | GAA850 FXN act | SMARCA2 act | HSF1 inh | AI-2 QS mod | HSP90 inh | SMARCA2 conf | VP16 Luc act
CCN(C(=O)CCc1cn(CC)c2ccccc12)c1ccc(Oc2cccnc2)cc1 | 0 | - | 0 | - | - | - | - | -
N#Cc1c(-c2ccccc2)nc(SCC(=O)Nc2ccccc2)[nH]c1=O | 0 | 0 | 0 | - | - | 0 | - | -
Cc1cc(C(=O)N/N=C/c2cccc(Cl)c2Cl)no1 | 0 | 0 | 10.7 | 0 | 0 | 0 | 0 | 8.8
CCCC(C)NC(=O)CN(Cc1ccco1)S(=O)(=O)c1ccccc1 (configuration not stated) | 0 | 0 | 15 | - | - | - | 0 | 0
CCCn1cc(SCC(=O)NCc2ccco2)c2ccccc21 | 0 | 0 | 0 | 0 | 0 | 0 | - | -
COc1cccc(C(=O)Nc2ccc(NC(=O)C3CC3)cn2)c1 | 0 | 0 | 8.4 | 0 | 0 | 0 | 0 | 8.2
COC(=O)c1ccc(S(=O)(=O)N2CCC(NC(=O)Cc3cccc(C)c3)CC2)cc1 | - | - | 0 | - | - | - | - | -
COc1ccc(CNC(=O)CN=C2NC(=O)C(c3ccccc3)(c3ccccc3)N2)cc1 | 0 | 0 | 11.5 | 0 | 0 | 0 | 0 | 0
Cc1[nH]n2c(=O)c3c(nc2c1-c1ccc(F)cc1)CCCC3 | 0 | 0 | 0 | 0 | 0 | 0 | - | -
c1ccc(Cn2ccc3ccc(-c4ccc5ccn(Cc6cccc(-c7ccsc7)c6)c5c4)cc32)cc1 | - | - | 0 | - | - | - | - | -
Cc1ccc(Cn2nnnc2CN2CCC(O)(c3ccc(F)cc3)CC2)cc1 | 0 | 0 | 10.6 | 0 | 0 | 0 | 0 | 0
COC(=O)c1cc2c(c3c4ccccc4n(S(=O)(=O)c4ccc(C)cc4)c13)C(=O)N(CC(C)C)C2 | 0 | - | 0 | - | - | - | - | -
COC(=O)c1ccc(CSc2nc3ccccc3s2)o1 | 0 | 0 | 14 | 0 | 0 | 0 | 0 | 0
COc1ccc(C(=O)N2CCCC(Nc3ccc(F)cc3)C2)cc1F (configuration not stated) | 0 | 0 | 0 | 0 | 0 | 0 | - | -
Cn1c(=O)c2c(nc(CN3CCOCC3)n2CCN2CCOCC2)n(C)c1=O | - | 0 | - | 0 | 0 | 0 | - | -
O=C1CC2(CCCCC2)CC(=O)N1CCc1ccccc1 | 0 | 0 | 8.0 | - | - | - | 0 | 0
COc1ccccc1OCc1nc2ccccc2n1C | 0 | 0 | 10 | 0 | 0 | 0 | 12 | 7.5
CC(=O)N(CN1C(=O)c2ccccc2C1=O)c1cccc(C)c1 | 0 | 0 | 0 | 0 | 0 | 0 | - | -
O=C(CN1CCN(c2nc(-c3ccccc3)cs2)CC1)NNC(=O)c1ccc(Br)cc1 | 0 | 0 | 0 | 0 | 0 | 0 | - | -
Cc1ccc(NC(=O)Cn2cc(S(=O)(=O)c3ccccc3)c(=O)c3cc(F)ccc32)cc1 | 0 | 0 | 0 | 0 | 0 | 0 | - | -
C/C(=N\NC(=O)c1ccn(C)n1)c1cccc(NC(=O)c2ccc(C)s2)c1 | 0 | 0 | 16 | 0 | 0 | 0 | 8.0 | 6.0
O=C(NCCC1=CCCCC1)NC1CCCCC1 | 0 | 0 | 8.7 | 0 | 0 | 0 | 8.1 | 8.7
COc1cc(SC)ccc1C(=O)NCCOc1c(C)cc(C)cc1C | 0 | 0 | 0 | 0 | 0 | 0 | - | -
